Measured values reported in PubChem BioAssay (Tox21).
Inconclusive results are not listed. Values without a mark were called inactive. Calls follow the shape of the dose curve; as a rule, active = well fitted cell-killing curve with a large enough effect in the repeat runs; inconclusive = weak or mixed curves, or effect the other way; inactive = flat fitted curve, though single readings scatter.

test: qHTS assay to identify small molecule antagonists of the androgen receptor (AR) signaling pathway using the MDA cell line in the presence of 0.5 nM R1881 - cell viability counter screen (AID 1259242); conditions: MDA-kb2 viability, CellTiter-Fluor protease fluorescence, 16 h; series mostly up to 92.4 µM; viability change, negative = cytotoxic: at the top concentration; also: nearly all actives have a fitted effect of over 45% in size
Excerpt: U.S. Tox21 Program National Center for Advancing Translational Sciences [NCATS] NIH Chemical Genomics Center [NCGC] U.S. Environmental Protection Agency [EPA] National Institutes of Environmental Health Sciences [NIEHS] National Toxicology Program [NTP] U.S. Food and Drug Administration [FDA] Tox21 Assay Overview: Androgen receptor (AR) is an important member of the nuclear receptor family. Its signaling plays a critical role in AR-dependent prostate cancer and other androgen related diseases. Considerable attention has been given in the past decades to develop methods to study and screen for the environmental chemicals that have the potential to interfere with metabolic homeostasis, reproduction, developmental and behavioral functions. Therefore AR binding assay for screening androgen antagonists can be used to identify potential endocrine disruptors. MDA-kb2 cells (from ATCC, deposited by Wilson et al.) were used to screen for AR inhibitors against Tox21 compound libraries. These cells are human breast carcinoma cells that were stably transfected with a luciferase reporter gene under control of the MMTV promoter that contains response elements for both androgen receptor (AR) and glucocorticoid receptor (GR). The current screening for identification of AR inhibitors against Tox21 libraries used lower concentration of (0.5 nM) R1881 as a stimulator. The cytotoxicity of the Tox21 compound libraries against MDA-kb2 cell line was tested by measuring live-cell protease activity using CellTiter-Fluor assay in the same wells.
Tox21 Assay Protocol Summary: MDA-kb2 cells (cells cultured without CO2) were dispensed at 3,000 cells/well in 4 uL of culture medium into white wall/solid-bottom 1536-well plates (Corning Life Sciences, Corning, NY) using a Multidrop Combi (ThermoFisher Scientific, Waltham, MA) dispenser. After the assay plates were incubated at a 37C and 0% CO2 for 5 hr, 23 nL of compounds dissolved in DMSO, positive controls or DMSO only was transferred to the assay plate by a Pintool station (Kalypsys, San Diego, CA). The transfer of compounds was followed by the addition of 1 uL of 0.5 nM (final concentration) agonist (R1881)/culture medium using a Flying Reagent Dispenser (FRD, Aurora Discovery, San Diego, CA). The plates were incubated at 37C and 0% CO2 for 16 hr. For cytotoxicity assay, 1 uL of CellTiter-Fluor reagent (Promega Corporation, Madison, WI) was added to each well using the FRD and after 30 min incubation at 37C and 0% CO2, The fluorescence intensity was measured using ViewLux plate reader (PerkinElmer, Shelton, CT).
% is scaled to controls: 0 for no effect and ±100 for the full control effect.

Q: Which “viability change, negative = cytotoxic” value does the source give for `Clc1cc(Cl)c2c(c1)N=C1CCCCCN1C2` here?
A: Its value is 0.252% [at 42.5 µM].

Q: Which “viability change, negative = cytotoxic” value does the source give for `CC(=O)Nc1ccn(C2COC(COC(=O)c3ccccc3)O2)c(=O)n1` (stereo not given) here?
A: Its value is 0.791% [at 42.5 µM].

Q: Which “viability change, negative = cytotoxic” value does the source give for `CCOC(OCC)OCC` here?
A: The value was 0.935%.

Q: Which “viability change, negative = cytotoxic” value does the source give for `CC/C=C/CCO` here?
A: The value was -4.51%.

Q: For `Cc1ccc(NC(=O)c2ccc(CN3CCN(C)CC3)cc2)cc1Nc1nccc(-c2cccnc2)n1`, which “viability change, negative = cytotoxic” value is on record?
A: Its value is -2.2% [at 42.5 µM].

Q: Which “viability change, negative = cytotoxic” value does the source give for `OCC(O)c1ccccc1` (stereo not given) here?
A: Its value is -5.22%.

Q: With `CC1(C)CC(O)CC(C)(C)N1[O]` as the compound, how does the “viability change, negative = cytotoxic” value read?
A: Its value is 3.01%.

Q: For `CCC1=C(C)CN(C(=O)NCCc2ccc(S(=O)(=O)NC(=O)NC3CCC(C)CC3)cc2)C1=O` (stereo not given), which “viability change, negative = cytotoxic” value is on record?
A: The value was 3.83% [at 42.5 µM].

Q: Which “viability change, negative = cytotoxic” value does the source give for `CC1(C)[C@@H]2CC[C@]3(C2)[C@@H]1C(=O)CCC3(C)C` here?
A: Its value is 1.46%.

Q: Which “viability change, negative = cytotoxic” value does the source give for `O=Cc1ccc([N+](=O)[O-])cc1` here?
A: Its value is -2.61%.

Q: Which “viability change, negative = cytotoxic” value does the source give for `Cc1cccc(C)c1NC(=O)CN1CCCC1` here?
A: The value was 2.62% [at 42.5 µM].

Q: For `C[C@H]1C[C@H]2[C@@H]3CCC4=CC(=O)C=C[C@]4(C)[C@@]3(F)[C@@H](O)C[C@]2(C)[C@@]1(O)C(=O)COP(=O)(O)O`, which “viability change, negative = cytotoxic” value is on record?
A: The value was 0.573%.

Q: With `CCCC(=O)OCc1ccccc1` as the compound, how does the “viability change, negative = cytotoxic” value read?
A: The value was 4.6%.

Q: For `O=C(OCCCCCOC(=O)c1ccccc1)c1ccccc1`, which “viability change, negative = cytotoxic” value is on record?
A: The value was 8.93%.

Q: With `COc1cccc([C@H](O)C2CCN(CCc3ccc(F)cc3)CC2)c1OC` as the compound, how does the “viability change, negative = cytotoxic” value read?
A: The value was -8.68%.

Q: Which “viability change, negative = cytotoxic” value does the source give for `O=C1C=CCCC1` here?
A: Its value is -0.82%.

Q: With `CC(=O)CC/C=C(\C)CC/C=C(\C)CC/C=C(\C)CCC=C(C)C` as the compound, how does the “viability change, negative = cytotoxic” value read?
A: The value was 4.22% [at 42.5 µM].

Q: With `O=C(C1CCCCC1)N1CC(=O)N2CCCc3ccccc3C2C1` (stereo not given) as the compound, how does the “viability change, negative = cytotoxic” value read?
A: The value was 0.517% [at 42.5 µM].

Q: For `CC1=C(C)C(=O)C(CCCCC#CCCCC#CCO)=C(C)C1=O`, which “viability change, negative = cytotoxic” value is on record?
A: The value was -3.61% [at 42.5 µM].

Q: For `Nc1ccc(C(=O)Oc2ccccc2)c(O)c1`, which “viability change, negative = cytotoxic” value is on record?
A: Its value is 0.314% [at 42.5 µM].

Q: With `C(/C=C/C=C/Nc1ccccc1)=Nc1ccccc1` as the compound, how does the “viability change, negative = cytotoxic” value read?
A: The value was -5.91%.

Q: For `C=CC(O)CCCCC` (stereo not given), which “viability change, negative = cytotoxic” value is on record?
A: The value was -2.46%.

Q: Which “viability change, negative = cytotoxic” value does the source give for `CCCCOC(=O)CC#N` here?
A: The value was 4.08%.

Q: For `CC(C)(C)c1ccc(CCC=O)cc1`, which “viability change, negative = cytotoxic” value is on record?
A: The value was 3.81%.

Q: Which “viability change, negative = cytotoxic” value does the source give for `CCC(=O)O[C@]1(C(=O)COC)[C@@H](C)C[C@H]2[C@@H]3CCC4=CC(=O)C=C[C@]4(C)C3(F)[C@@H](O)C[C@@]21C` (stereo not given in full) here?
A: Its value is 2.09% [at 42.5 µM].

Q: Which “viability change, negative = cytotoxic” value does the source give for `OCCCO` here?
A: Its value is 1.96%.

Q: Which “viability change, negative = cytotoxic” value does the source give for `CCC[Si](OC)(OC)OC` here?
A: Its value is 3.28%.

Q: For `CCCCCCCCS`, which “viability change, negative = cytotoxic” value is on record?
A: Its value is -1.19%.

Q: For `CCCCCCC/C=C/C=O`, which “viability change, negative = cytotoxic” value is on record?
A: The value was 0.493%.

Q: With `O=C(Cl)c1cc(Cl)cc(Cl)c1` as the compound, how does the “viability change, negative = cytotoxic” value read?
A: Its value is 4.01%.

Q: For `O=C(O)c1ccccc1[N+](=O)[O-]`, which “viability change, negative = cytotoxic” value is on record?
A: The value was 2.39%.

Q: With `CC(=O)c1ccc(Cl)c(Cl)c1Cl` as the compound, how does the “viability change, negative = cytotoxic” value read?
A: The value was 3.02%.

Q: Which “viability change, negative = cytotoxic” value does the source give for `CCCCOc1ccc(N)cc1` here?
A: The value was -0.547%.

Q: With `Cc1cc(N)n(-c2ccccc2)n1` as the compound, how does the “viability change, negative = cytotoxic” value read?
A: The value was 5.61%.

Q: For `N#C[C@@H]1CC(F)(F)CN1C(=O)CNC1CC2CCC(C1)N2c1ncccn1` (stereo not given in full), which “viability change, negative = cytotoxic” value is on record?
A: The value was 0.81%.

Q: Which “viability change, negative = cytotoxic” value does the source give for `Cc1c(Cl)cccc1Nc1ccccc1C(=O)O` here?
A: The value was 2.96% [at 42.5 µM].

Q: Which “viability change, negative = cytotoxic” value does the source give for `C[C@@H](O)[C@H]1C(=O)N2C(C(=O)O)=C(S[C@@H]3CN[C@H](CNS(N)(=O)=O)C3)[C@H](C)[C@H]12` here?
A: The value was 6.58% [at 42.5 µM].

Q: With `O=C(OCCOCCOCCOC(=O)c1ccccc1)c1ccccc1` as the compound, how does the “viability change, negative = cytotoxic” value read?
A: Its value is 3.98%.

Q: Which “viability change, negative = cytotoxic” value does the source give for `Cc1ccc2ccccc2c1[N+](=O)[O-]` here?
A: Its value is 2.75%.

Q: With `CC(=O)c1cccnc1` as the compound, how does the “viability change, negative = cytotoxic” value read?
A: The value was 0.675%.
